Laboratory results published in the supplement of paper PMC4206467.

The compounds below were run on Perkinsus marinus PRA240 (assay: ATP content (proliferation) relative to DMSO control; higher = more parasite growth (less inhibition)). Conditions: 20 µM; 4 days.
Procedure: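 Perkinsus marinus PRA240 trophozoites (2-5x10^6 cells/ml, 100 µl, 96-well) were exposed once to MMV Malaria Box compounds at 20 µM (0.1% DMSO) in triplicate. ATP content (ATPlite bioluminescence) was read at day 4 post-exposure and normalised to DMSO + cells control wells (100% activity). Compounds were identified by joining plate and well to the Malaria Box list.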

Row | Structure (SMILES) | ATP content [%]
1 | O=C(Nc1ccc(Cl)cc1C(=O)Nc1ccncc1)c1ccc(Cl)cc1Cl | 103
2 | O=C(Nc1ccc(-c2nc3cc(NC(=O)c4ccc(Cl)cc4)ccc3[nH]2)cc1)c1ccc(Cl)cc1 | 141
3 | CCOC(=O)c1cnc2c(CC)cccc2c1O | 80.1
4 | Cc1sc(NC(=O)c2ccccc2)c(C(c2cccs2)N2CCN(c3ccccc3)CC2)c1C (stereo not drawn) | 97.8
5 | Cc1nc2ccccc2c(O)c1CC=C(Cl)Cl | 50.4
6 | CC(C)OCc1cc(CN2CCN(c3cccc(Cl)c3)CC2)c(O)c2ncccc12 | 12
7 | CC(=O)NCCc1nc2ccccc2n1Cc1ccc(C(C)C)cc1 | 120
8 | COc1ccccc1CNC(=O)C1c2ccccc2C(=O)N(CC(C)C)C1c1cccs1 (stereo not drawn) | 111
9 | COc1ccc2c(c1OC)C(=O)N1c3ccccc3N=C(c3ccc(C)cc3)CC21 (stereo not drawn) | 155
10 | CCN(CC)c1cc(C)c2cc(NC(=O)c3cccc(OC)c3)ccc2n1 | 74
11 | Oc1c(CN2CCN(c3ccccc3F)CC2)cc(Br)c2cccnc12 | 105
12 | COc1ccc(OC)c(C2C3=C(CC(C)(C)CC3=O)N(c3ccc(Cl)c(Cl)c3)C3=C2C(=O)CC(C)(C)C3)c1 | 161
13 | O=C(NC1CCCC1)c1ccc(N2CCC(NCc3cccc(C(F)(F)F)c3)CC2)cc1 | 103
14 | CCCc1c(C)nc2ccccc2c1O | 28.8
15 | COCCNCC(O)Cn1c2ccc(Cl)cc2c2cc(Cl)ccc21 (stereo not drawn) | 143
16 | CCOc1cc(Cl)c(C(C)NC(=O)c2ccccc2)cc1OCC (stereo not drawn) | 91.1
17 | CCn1c2c(c(=N)c3c1CCC3)CCCC2 | 96.7
18 | O=C(Nc1ccc(Cl)cc1)N1CCN(c2ccc3nncn3n2)CC1 | 124
